# Hits are enriched below; roughly 7% of the tested compounds scored in any of these assays.
# JMJD2A Tudor inh: qHTS Assay for Inhibitors of JMJD2A-Tudor Domain. Lysine-specific demethylase 4A (Homo sapiens), O75164. AlphaScreen JMJD2A-Tudor / H3K4me3 peptide binding. Potency, µM (series often up to 114 µM), without a hit: at the top dose activity change, negative = inhibition, actives largely listed as inhibitors. 390,000 compounds, 4.4% hits. AID 504339, 2011; also: potency is read from the fitted curve at half-maximal effect; % is scaled to controls: 0 for no effect and ±100 for the full control effect; nearly all actives have a fitted effect of over 50% in size
# PI5P4K alpha inh: qHTS for Inhibitors of phosphatidylinositol 5-phosphate 4-kinase (PI5P4K); Phosphatidylinositol 5-phosphate 4-kinase type-2 alpha (Homo sapiens), P48426; PI5P4Kalpha enzyme, ADP-Glo luminescence, 60 min; stronger effect = lower value; max response, %; 330,000 compounds, 1.2% hits; AID 652105, 2013; active = max response of -50% or lower; inconclusive = between -30% and -50%; inactive = -30% or higher; also: value at the top dose of about 77 µM; % is scaled to controls: 0 for no effect and ±100 for the full control effect
# Target sequence (P48426 whole entry, looked up): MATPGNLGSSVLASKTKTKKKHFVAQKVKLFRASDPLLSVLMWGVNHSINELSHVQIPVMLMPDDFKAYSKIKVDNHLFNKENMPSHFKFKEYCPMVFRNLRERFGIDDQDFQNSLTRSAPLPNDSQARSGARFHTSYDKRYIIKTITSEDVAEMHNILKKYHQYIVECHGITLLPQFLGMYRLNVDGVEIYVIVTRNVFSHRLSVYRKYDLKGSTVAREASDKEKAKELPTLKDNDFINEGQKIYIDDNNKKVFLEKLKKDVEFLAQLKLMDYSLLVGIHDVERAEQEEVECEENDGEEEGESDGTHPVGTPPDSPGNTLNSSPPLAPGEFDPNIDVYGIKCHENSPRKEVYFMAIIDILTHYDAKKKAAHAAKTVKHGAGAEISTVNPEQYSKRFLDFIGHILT
#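 Human PI5P4Kalpha with substrate in 0.038 M HEPES pH 7.4, 0.28 mM EGTA, 0.1% CHAPS, 5% DMSO; reaction started with 5 microM ATP (final), 60 min at room temperature. ADP formed read by ADP-Glo luminescence.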
# PLK1 PBD inh: qHTS for Inhibitors of PLK1-PDB (polo-like kinase 1 - polo-box domain): Primary Screen. Plk1 PBD binding of FITC phosphopeptide, fluorescence polarization. Potency, µM, for inactives: max response, negative = inhibition, hits mostly inhibitors. 360,000 compounds, 2.8% hits. AID 720504, 2013; also: potency is read from the fitted curve at half-maximal effect; series mostly up to about 57 µM; % is scaled to controls: 0 for no effect and ±100 for the full control effect; nearly all actives have a fitted effect of over 65% in size
# BAZ2B inh: qHTS Assay for Inhibitors of BAZ2B; Bromodomain adjacent to zinc finger domain protein 2B (Homo sapiens), Q9UIF8; AlphaScreen BAZ2B-H3K14Ac peptide displacement; Potency, µM (doses to about 114 µM), for the others: at the highest dose activity change, negative = inhibition, most hits filed as inhibitors; 360,000 compounds, 4.4% hits; AID 504333, 2011; also: potency is read from the fitted curve at half-maximal effect; % is scaled to controls: 0 for no effect and ±100 for the full control effect; nearly all actives have a fitted effect of over 60% in size
#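 AlphaScreen displacement: compounds (up to 110uM) incubated 30 min at room temperature with a preformed 50 nM BAZ2B/50 nM biotinylated H3K14Ac peptide complex in PBS pH 7.4 with Tween-20. Donor and acceptor beads at 10 ug/mL final added, 20 min light-protected before reading.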
# KAT2A inh: qHTS Assay for Inhibitors of GCN5L2 | Histone acetyltransferase KAT2A (Homo sapiens), Q92830 | GCN5L2 HAT assay, ThioGlo1 CoA-SH fluorescence | Potency, µM (highest dose often 58.9 µM), for inactives: top-dose activity change, negative = inhibition, hits mostly inhibitors | 390,000 compounds, 0.21% hits; also: potency is read from the fitted curve at half-maximal effect; % is scaled to controls: 0 for no effect and ±100 for the full control effect
#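 ThioGlo1-coupled HAT assay: 20nM GCN5L2, 70uM acetyl-CoA, 75uM H3(1-25) peptide, pH 7.5. Fluorescence read at 340/540nm at start and after 20 min at room temperature.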
# HP1b chromo inh: HTS for Inhibitors of HP1-beta Chromodomain Interactions with Methylated Histone Tails; Chromobox protein homolog 1 (Homo sapiens), P83916; AlphaScreen HP1-beta / biotin-H3K9me3 peptide binding; Potency, µM (highest dose often 114 µM), for the others: at the highest dose activity change, negative = inhibition, usual class: inhibitors; 390,000 compounds, 0.56% hits; AID 540317, 2011; also: potency is read from the fitted curve at half-maximal effect; nearly all actives have a fitted effect of over 70% in size
# Target sequence (P83916 whole entry, looked up): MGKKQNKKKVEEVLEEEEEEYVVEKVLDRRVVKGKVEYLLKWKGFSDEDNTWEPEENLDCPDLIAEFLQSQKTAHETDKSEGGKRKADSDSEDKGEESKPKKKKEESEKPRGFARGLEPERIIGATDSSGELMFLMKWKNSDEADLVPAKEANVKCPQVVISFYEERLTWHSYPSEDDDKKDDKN
#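 HP1-beta protein (50 nM final) preincubated 30 min at room temperature with biotinylated H3(1-18)K9me3 peptide (50 nM) in PBS pH 7.4, 0.01% Tween-20, then compound added for 30 min. AlphaScreen streptavidin donor/nickel chelate acceptor beads (10 ug/mL final), 30 min dark, luminescence read.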
# Starred values were filed as active, the others as inactive; ? = inconclusive; · = not tested or not shown; [ ] = remark or other dose. Unless noted, calls follow the shape of the dose curve; as a rule, active = well fitted curve in the direction sought with a large enough effect; inconclusive = small, poorly fitted or top-dose-only effect, or another doubt; inactive = no such curve, though single readings can be large; an effect the other way counts as inactive or inconclusive.
SMILES,JMJD2A Tudor inh,PI5P4K alpha inh,PLK1 PBD inh,BAZ2B inh,KAT2A inh,HP1b chromo inh
O=C(N/N=C/c1ccccc1O)c1cc(=O)[nH]c2ccccc12,·,·,·,50.1µM*,-6.4%,·
Cc1cccc(N=Nc2c(C)nn(-c3ccccc3)c2N)c1C,25.1µM*,31.0,5.6%,17.8µM*,-10.7%,?
CN(C)C1(CN=Cc2cc(Cl)cc([N+](=O)[O-])c2O)CCCCC1,39.8µM*,-62.3*,?,44.7µM*,-21.5%,?
CCN(CC)C(=O)c1ncn2c1C(=O)N(C)CC2,·,-10.5,-9.2%,·,·,·
COCCCNC(=O)C[C@H]1C[C@H](C(=O)N(C(C)C)C(C)C)[C@@]2(C)c3[nH]c4ccc(Cl)cc4c3CCN2C1=O,-16.5%,3.1,-7.0%,·,-0.8%,?
COc1ccc(N/C=C\C(=O)c2ccc3c(c2)OCO3)cc1,1.9%,4.5,-5.6%,-26.6%,-11.0%,43.7%
Cc1c(N2C(=O)/C(=C3\C(=O)N(CC(=O)O)c4ccccc43)SC2=S)c(=O)n(-c2ccccc2)n1C,-20.4%,-4.2,?,79.4µM*,-7.3%,5.5%
CCCCn1c(N)c(N(CCOC)C(=O)CCNC(=O)c2ccccc2Cl)c(=O)[nH]c1=O,-8.9%,0.9,-2.8%,-3.8%,-2.1%,39.1%
CCn1c(SCC(=O)Nc2cc(C)on2)nc2sc3c(c2c1=O)CCCC3,-8.4%,·,-1.0%,3.8%,-2.1%,18.6%
CCC(=O)N1CCCc2cc(S(=O)(=O)CCC(=O)Nc3ccccc3C)ccc21,-11.3%,1.0,-11.5%,-15.1%,-13.4%,24.8%
COC(=O)c1cc2oc(C)cc2n1Cc1c(C)cc(C)cc1C,-24.4%,·,·,?,-5.8%,20.4%
CCn1c(-c2csc(C(C)C)c2)n[nH]c1=S,10µM*,-18.5,-17.3%,-10.5%,-2.7%,?
COc1ccccc1NC(=O)CSc1n[nH]c(-c2ccco2)n1,-32.5%,0.6,26.7µM*,·,·,-17.3%[57 µM]
CC(NS(=O)(=O)c1ccccc1)C1CC2CCC1C2 (configuration not stated),4.7%,7.3,8.0%,·,·,37.6%
CSc1ccc(Cl)c(C(=O)N2CCN(c3ncccn3)CC2)c1,-12.8%,-2.0,-2.3%,5.0%,1.1%,28.5%
Cc1ccc(/C=N/n2c(COc3ccccc3)n[nH]c2=S)s1,56.2µM*,-0.8,?,?,-10.6%,-4.8%
CCOc1ccc(CCNC(=O)c2[nH]c3cc(OC)ccc3c2Sc2ccccc2)cc1OCC,-12.6%,·,·,-1.4%,-8.1%,14.0%
CCc1cccc(OCCCn2ccnc2)c1,12.6µM*,1.8,-1.5%,31.6µM*,-3.2%,50.1µM*
Cc1c(Cc2c(C)n(C)n(-c3ccccc3)c2=O)c(=O)n(-c2ccccc2)n1C,19.1%[57.1 µM],-8.4,-8.4%,4.0%,0.8%,46.5%
COc1cccc2sc(N(CCN(C)C)C(=O)/C=C/c3cccs3)nc12,-33.3%,0.3,4.2%,·,-6.6%,11.4%
NCCCNC(=O)c1ccc(/C=N/O)nc1,8.91µM*,11.0,-9.2%,22.4µM*,0.4%,1.4%
CCN(CC)S(=O)(=O)c1cc(-c2nn(C)c(=O)c3ccccc23)ccc1C,?,-28.5,-9.3%,50.1µM*,-14.7%,-1.6%
O=C(NCc1ccccn1)c1coc(=O)c(Br)c1,?,-10.8,-11.3%,17.8µM*,-24.5%,24.9%
CCOC(=O)CN1C(=O)S/C(=C\c2ccc(-c3ccc(C(=O)O)c(Cl)c3)o2)C1=O,79.4µM*,?,-22.8%,?,?,-12.6%
CC(=O)c1ccc(N2CCN(CC(O)COC(c3ccccc3)c3ccccc3)CC2)cc1 (configuration not stated),10µM*,1.4,-18.5%,17.8µM*,-10.9%,22.4µM*
SMILES,JMJD2A Tudor inh,PI5P4K alpha inh,PLK1 PBD inh,BAZ2B inh,KAT2A inh,HP1b chromo inh
N#Cc1c(/N=C/c2ccco2)sc2c1CCCCC2,-19.4%,-8.5,-4.6%,35.5µM*,-5.5%,?
O=C(O)/C=C/C(=O)Nc1ccc2c(c1)C(=O)c1ccccc1C2=O,-21.1%,-64.8*,-6.0%,?,-7.0%,13.3%
CCOC(=O)c1nc2sc3c(c2c(=O)n1C(C)C(=O)OCC)CCCC3 (configuration not stated),19.0%,-0.5,1.2%,6.4%,-9.0%,48.0%
Cc1ccc(C(=O)Nc2nc3nc(C)cc(=O)n3[nH]2)cc1,?,·,·,-4.0%,3.5%,-8.5%
N#CC1=C(N)Oc2cc(O)c(Cl)cc2C1c1ccccc1F (configuration not stated),-13.4%,-64.4*,-1.8%,-11.5%,-3.5%,25.7%
O=C(COC(=O)/C=C/c1cccs1)NC(c1ccccc1)c1ccccc1,-11.9%,1.2,2.1%,-1.2%,-4.9%,26.1%
CCOc1cc(CNc2ccc(N3CCCCC3)cc2)cc(Br)c1OCC(=O)NC(C)(C)C,10µM*,0.9,-6.8%,11.2µM*,-9.6%,?
Cc1nc2cnc(N3CCNCC3)nc2n(CCC#N)c1=O,·,·,·,·,28.2µM*,·
COCCn1c(C)cc(/C=C2\NC(=S)N(C)C2=O)c1C,-50.9%,-0.2,-11.4%,50.1µM*,-3.0%,?
CC1(NC(=O)CC[N+](C)(C)CCO)CS(=O)(=O)CC1S(=O)(=O)[O-] (configuration not stated),·,·,·,50.1µM*,-0.8%,·
CN1CCCN=C1/C=C\c1cccs1,·,·,·,·,11.2µM*,·
CN1C(=O)/C(=C2\SC(=S)N(CCCCCC(=O)O)C2=O)c2ccccc21,?,-0.4,?,-20.6%,-4.1%,39.8µM*
CCOc1ccc(CCNS(=O)(=O)c2cnc[nH]2)cc1OCC,-13.7%[11.4 µM],2.1,26.7µM*,4.0%,-1.3%,-4.4%
CCOC(=O)c1c(NC(=O)c2cc(-c3cccc(Cl)c3)on2)sc(C(C)=O)c1C,-11.9%,·,·,1.0%,-2.8%,70.8µM*
COc1ccc(NC(=O)CSCc2cnn(-c3ccccc3)c2-n2cccc2)cc1,-6.6%,·,·,-38.5%,6.6%,54.7%
CC(O)C(=O)O (configuration not stated),·,·,·,·,18.2%,·
CCCc1[nH]nc2c1C(c1ccsc1)C(C#N)=C(N)O2 (configuration not stated),-8.3%,?,?,?,-0.5%,33.3%
Cc1ccc(-n2ncc(-c3nnc(SCC(=O)NC4CCCC4)o3)c2N)cc1C,-7.5%,-5.9,-6.5%,·,1.6%,29.3%
COc1ccc(NC(=O)CSc2nc(=O)n(CCN3CCOCC3)c3c2CCCC3)c(OC)c1,-14.3%,6.3,-8.5%,5.1%,0.0%,25.4%
O=Cc1cn(CCC(=O)O)nc1-c1cccc(Br)c1,-13.5%,-3.2,-8.2%,-16.7%,3.1%,69.9%

# Assay outcomes deposited in PubChem BioAssay by National Center for Advancing Translational Sciences (NCATS).
